Measurements published in PubChem BioAssay (Tox21).
Results filed as inconclusive are left out. Calls of active or inactive are those of the source. Unless noted, calls come from the whole dose curve.

Key:
[1] = Nuclear factor erythroid 2-related factor 2/antioxidant responsive element (Nrf2/ARE) small molecule agonists: luciferase reporter gene qHTS assay in human keratinocytes (AID 1919969); note: nearly all actives have a fitted effect of over 35% in size
[2] = molecular target: Gonadotropin-releasing hormone receptor (Homo sapiens) (UniProt P30968); test: Human gonadotropin-releasing hormone receptor (GnRHR) small molecule agonists, calcium flux assay in GnRHR-HEK293 cells (AID 1920063); note: nearly all actives have a fitted effect of over 35% in size
Gonadotropin-releasing hormone receptor (Homo sapiens), sequence (P30968 whole entry, looked up): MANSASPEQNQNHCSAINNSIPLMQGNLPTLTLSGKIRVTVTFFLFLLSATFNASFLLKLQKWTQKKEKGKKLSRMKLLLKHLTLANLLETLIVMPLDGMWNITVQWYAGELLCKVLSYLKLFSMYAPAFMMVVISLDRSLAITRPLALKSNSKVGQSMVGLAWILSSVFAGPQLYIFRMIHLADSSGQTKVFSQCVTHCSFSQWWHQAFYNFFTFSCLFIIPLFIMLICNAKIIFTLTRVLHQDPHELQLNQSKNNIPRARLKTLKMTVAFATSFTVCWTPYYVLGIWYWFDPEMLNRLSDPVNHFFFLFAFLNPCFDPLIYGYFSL
In short: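 HEK293 cells stably expressing human GnRHR were plated 18 h at 37 °C, loaded with calcium dye 1 h at 37 °C, then given compound in agonist mode; fluorescence (Ex/Em 480/540) read kinetically for 3 min at 1 s intervals.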

[3] = molecular target: KiSS-1 receptor (Homo sapiens) (UniProt Q969F8); test: Human kisspeptin (KISS1R) small molecule agonists, calcium flux assay in KISS1R-HEK293 cells (AID 1920064; active = well fitted activation curve with a large enough effect in the repeat runs)
KiSS-1 receptor (Homo sapiens), sequence (Q969F8 whole entry, looked up): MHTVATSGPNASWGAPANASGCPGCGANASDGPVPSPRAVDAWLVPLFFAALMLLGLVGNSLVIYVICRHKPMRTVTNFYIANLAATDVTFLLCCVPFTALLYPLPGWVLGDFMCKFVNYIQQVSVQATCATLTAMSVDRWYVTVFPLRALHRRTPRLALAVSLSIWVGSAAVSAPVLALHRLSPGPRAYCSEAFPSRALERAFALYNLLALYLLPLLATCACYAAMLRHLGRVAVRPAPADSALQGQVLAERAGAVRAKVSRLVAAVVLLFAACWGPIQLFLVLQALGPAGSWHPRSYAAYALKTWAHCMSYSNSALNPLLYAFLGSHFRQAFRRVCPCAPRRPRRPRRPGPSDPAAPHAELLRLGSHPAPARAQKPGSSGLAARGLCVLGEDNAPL
In short: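 HEK293 cells stably expressing human KISS1R were plated 18 h at 37 °C, loaded with calcium dye for 1 h at 37 °C, then given compound by pin tool. Fluorescence (Ex/Em 480/540) was read kinetically for 3 min.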

[4] = G protein-coupled receptor (GPCR) small molecule agonists, calcium flux assay: HEK293 wild type cell line counter screen (AID 1920065)
In short: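 Cells were plated and cultured 18 h at 37 C/5% CO2, then loaded with calcium dye for 1 h at 37 C. Compounds in DMSO were pin-transferred in agonist mode, and fluorescence (Ex/Em 480/540) was read kinetically for 3 min at 1 s intervals.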

[5] = p53 small molecule agonists, cell-based qHTS assay with human liver microsomes (AID 1963577);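 note: p53 response element beta-lactamase reporter cells with liver microsomes plus NADPH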
In short: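 With metabolic activation: human liver microsomes (0.5 mg/mL final) plus NADPH (0.5 mg/mL final) added alongside compounds to p53RE-bla cells; 16 h 37 C exposure; beta-lactamase read by LiveBLAzer fluorescence.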

[6] = p53 small molecule agonists, cell-based qHTS assay with rat liver microsomes (AID 1963578)
In short: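 Metabolic activation by rat liver microsomes and NADPH, each 0.5 mg/mL final, added right after compounds to p53RE-bla reporter cells (4,000/well, plated 5 h earlier). 16 h at 37 C, then LiveBLAzer substrate for 2 h at room temperature in the dark; fluorescence read-out.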

[7] = p53 small molecule agonists, cell-based qHTS assay with human liver microsomes: qHTS cell viability counter screen (AID 1963579); note: nearly all actives have a fitted effect of over 45% in size
In short: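 Metabolic activation used human liver microsomes and NADPH, both 0.5 mg/mL final, over 16 hours at 37 C on p53RE-bla cells (4,000/well). Cytotoxicity measured by CellTiter-Glo luminescence, 30 min at room temperature.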

[8] = p53 small molecule agonists, cell-based qHTS assay with rat liver microsomes: qHTS cell viability counter screen (AID 1963580); note: nearly all actives have a fitted effect of over 45% in size
In short: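 Viability is assessed in parallel with the p53 reporter read: HCT-116 p53RE-bla cells receive compounds plus rat microsomes and NADPH (0.5 mg/mL final apiece), incubate 16 h at 37 C, and then CellTiter-Glo luminescence is recorded.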

[9] = p53 small molecule agonists, cell-based qHTS assay: qHTS cell viability counter screen (AID 1963581); note: nearly all actives have a fitted effect of over 45% in size
In short: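 p53RE-bla HCT-116 cells were exposed to compounds for 16 h at 37 C; after the beta-lactamase FRET read in the same wells, CellTiter-Glo was added and luminescence (intracellular ATP) read after 30 min at room temperature.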

[10] = p53 small molecule agonists, cell-based qHTS assay (AID 1963582; active = well fitted activation curve with a large enough effect in the signal ratio in the repeat runs, not every such curve was filed as active; the % refers to the signal ratio)
In short: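 p53RE-bla beta-lactamase reporter cells rested 5 h at 37 C/5% CO2, then received compounds in DMSO by pin transfer and were incubated 16 h at 37 C. LiveBLAzer B/G FRET substrate was loaded for 2 h at room temperature before fluorescence reading.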

[11] = cAMP Responsive Elements (CRE) small molecule agonists, cell-based qHTS assay (AID 1963590)
In short: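 CRE-bla HEK 293T cells in DMEM with 10% dialyzed FBS, NEAA, pyruvate and 25 mM HEPES were plated 18 h at 37 C/5% CO2, then exposed to compounds in DMSO for 3 h before LiveBLAzer B/G FRET substrate addition.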

[12] = cAMP Responsive Elements (CRE) small molecule antagonists, cell-based qHTS assay (AID 1963591; active = well fitted inhibition curve with a large enough effect in the signal ratio in the repeat runs, not every such curve was filed as active; the % refers to the signal ratio)
In short: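 CRE-bla HEK293T cells were plated 18 h at 37 °C/5% CO2, pinned with compound in DMSO, then stimulated with NKH477 at 0.25 uM final for 3 h. LiveBLAzer B/G FRET substrate was added and plates incubated 2 h at room temperature.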

[13] = molecular target: Beta-2 adrenergic receptor (Homo sapiens) (UniProt P07550); test: Adrenergic beta2 receptor (ADRB2) small molecule antagonists, cell-based qHTS assay (AID 1963592); note: series mostly up to about 92 µM; nearly all actives have a fitted effect of over 50% in size
Beta-2 adrenergic receptor (Homo sapiens), sequence (P07550 whole entry, looked up): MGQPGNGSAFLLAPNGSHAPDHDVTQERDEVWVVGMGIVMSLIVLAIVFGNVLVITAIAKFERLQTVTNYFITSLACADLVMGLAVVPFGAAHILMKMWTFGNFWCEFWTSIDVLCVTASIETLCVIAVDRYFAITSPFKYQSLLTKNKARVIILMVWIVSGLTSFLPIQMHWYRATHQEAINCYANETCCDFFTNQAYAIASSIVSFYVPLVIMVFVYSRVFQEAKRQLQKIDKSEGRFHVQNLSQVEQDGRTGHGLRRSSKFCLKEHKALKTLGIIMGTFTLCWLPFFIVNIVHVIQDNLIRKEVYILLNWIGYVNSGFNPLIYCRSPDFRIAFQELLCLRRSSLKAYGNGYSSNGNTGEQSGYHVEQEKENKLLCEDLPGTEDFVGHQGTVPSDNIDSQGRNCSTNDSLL
In short: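 Cells (CHO, stable ADRB2 overexpression) incubated 18-20hr at 37C; compounds added from DMSO; agonist mix (1nM isoproterenol, 100uM IBMX, 25uM Ro-20-1724) added; 0.5hr RT; d2-cAMP and anti-cAMP-cryptate added; 1hr RT; 665/615 nm read.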

[14] = molecular target: D(2) dopamine receptor (Homo sapiens) (UniProt P14416); test: Dopamine D2 receptor (DRD2) small molecule agonists, cell-based qHTS assay (AID 1963594); note: nearly all actives have a fitted effect of over 35% in size
D(2) dopamine receptor (Homo sapiens), sequence (P14416 whole entry, looked up): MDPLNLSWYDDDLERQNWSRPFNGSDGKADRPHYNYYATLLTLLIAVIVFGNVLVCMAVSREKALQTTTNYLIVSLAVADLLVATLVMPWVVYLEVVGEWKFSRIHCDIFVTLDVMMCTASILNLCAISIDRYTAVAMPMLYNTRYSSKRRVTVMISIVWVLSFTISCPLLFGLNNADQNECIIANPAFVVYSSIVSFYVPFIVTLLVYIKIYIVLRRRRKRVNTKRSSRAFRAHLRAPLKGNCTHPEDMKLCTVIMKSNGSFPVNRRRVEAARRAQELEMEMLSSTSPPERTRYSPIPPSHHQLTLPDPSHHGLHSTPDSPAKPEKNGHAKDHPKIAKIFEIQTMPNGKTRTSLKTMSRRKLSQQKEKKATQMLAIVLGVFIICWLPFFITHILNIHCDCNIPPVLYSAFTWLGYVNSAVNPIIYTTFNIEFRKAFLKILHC
In short: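 HEK293 cells stably expressing human DRD2, pre-treated with PDE inhibitor Ro20-1724 (0.1 mM final) and compound 10 min at room temperature, then stimulated with NKH477 (200nM […]) for 30 min. cAMP read by HTRF (665/620 nm).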

[15] = molecular target: D(2) dopamine receptor (Homo sapiens) (UniProt P14416); test: Dopamine D2 receptor (DRD2) small molecule antagonists, cell-based qHTS assay (AID 1963595; active = well fitted inhibition curve with a large enough effect in the signal ratio in the repeat runs, with a control signal flat; the % refers to the signal ratio)
In short: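 Human DRD2 antagonist qHTS measuring cAMP by HTRF. The cells are exposed to compound for 10 min, then to NKH477 (200 nM) and quinpirole (12 nM) for 30 min at RT, with Ro20-1724 (0.1 mM) present throughout.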

[16] = molecular target: 5-hydroxytryptamine receptor 2A (Homo sapiens) (UniProt P28223); test: 5-hydroxytryptamine receptor 2A (HTR2A) small molecule antagonists, cell-based qHTS assay (AID 1963586); note: nearly all actives have a fitted effect of over 45% in size
5-hydroxytryptamine receptor 2A (Homo sapiens), sequence (P28223 whole entry, looked up): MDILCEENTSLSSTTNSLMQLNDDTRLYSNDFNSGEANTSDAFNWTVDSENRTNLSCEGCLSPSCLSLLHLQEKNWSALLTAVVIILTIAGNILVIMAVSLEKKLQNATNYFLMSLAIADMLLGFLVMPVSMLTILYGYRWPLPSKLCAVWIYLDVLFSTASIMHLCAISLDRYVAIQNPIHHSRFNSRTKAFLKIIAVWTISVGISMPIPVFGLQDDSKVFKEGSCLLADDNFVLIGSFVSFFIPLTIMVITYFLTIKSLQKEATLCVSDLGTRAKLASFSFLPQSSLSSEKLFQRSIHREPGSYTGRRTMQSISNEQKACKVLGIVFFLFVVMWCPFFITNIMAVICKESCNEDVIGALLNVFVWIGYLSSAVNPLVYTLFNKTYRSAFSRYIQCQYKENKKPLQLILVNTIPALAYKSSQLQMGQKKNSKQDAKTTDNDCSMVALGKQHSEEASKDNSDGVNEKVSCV
In short: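 Antagonist-mode intracellular calcium assay: DOI (4 nM) added after 5 min compound pre-incubation at room temperature to dye-loaded HTR2A-CHO cells. Fluorescence followed for 3 min, sampled every second.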

[17] = molecular target: 5-hydroxytryptamine receptor 2A (Homo sapiens) (UniProt P28223); test: 5-hydroxytryptamine receptor 2A (HTR2A) small molecule agonists, cell-based qHTS assay (AID 1963587); note: nearly all actives have a fitted effect of over 30% in size
In short: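 CHO cells stably expressing human HTR2A, plated 18 h, loaded with calcium dye 1 h at 37 C. Agonist mode: compounds added and intracellular calcium fluorescence recorded kinetically for 2 min at 1 sec intervals.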

[18] = molecular target: Muscarinic acetylcholine receptor M1 (Homo sapiens) (UniProt P11229); test: Cholinergic receptor muscarinic 1 (CHRM1) small molecule antagonists, cell-based qHTS assay (AID 1963588); note: nearly all actives have a fitted effect of over 40% in size
Muscarinic acetylcholine receptor M1 (Homo sapiens), sequence (P11229 whole entry, looked up): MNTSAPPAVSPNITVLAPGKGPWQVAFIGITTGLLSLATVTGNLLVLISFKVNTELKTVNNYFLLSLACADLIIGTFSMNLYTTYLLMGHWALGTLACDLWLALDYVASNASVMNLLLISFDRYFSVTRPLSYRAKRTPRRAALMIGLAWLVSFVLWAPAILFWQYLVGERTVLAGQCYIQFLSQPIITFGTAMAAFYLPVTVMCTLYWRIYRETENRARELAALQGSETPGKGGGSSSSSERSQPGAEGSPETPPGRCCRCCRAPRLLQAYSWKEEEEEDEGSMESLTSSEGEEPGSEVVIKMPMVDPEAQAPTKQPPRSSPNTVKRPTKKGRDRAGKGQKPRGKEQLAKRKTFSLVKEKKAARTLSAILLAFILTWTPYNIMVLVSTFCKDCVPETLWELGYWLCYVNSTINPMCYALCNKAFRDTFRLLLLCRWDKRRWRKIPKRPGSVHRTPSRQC
In short: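 CHRM1-CHO calcium-flux assay, antagonist mode. Cells were seeded 18 h, dye-loaded 1 h at 37 C and given compound for 5 min at RT, then acetylcholine was added at 50nM. FDSS fluorescence was read 3 min; 15 concentrations, three runs.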

[19] = molecular target: Muscarinic acetylcholine receptor M1 (Homo sapiens) (UniProt P11229); test: Cholinergic receptor muscarinic 1 (CHRM1) small molecule agonists, cell-based qHTS assay (AID 1963589); note: nearly all actives have a fitted effect of over 35% in size
In short: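 CHO cells stably expressing human CHRM1, seeded 18 h at 37 C/5% CO2, dye-loaded 1 h at 37 C, then given compound in agonist mode; intracellular calcium fluorescence read kinetically at 1 s intervals. Fifteen concentrations, three independent runs.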

[20] = molecular target: Beta-2 adrenergic receptor (Homo sapiens) (UniProt P07550); test: Adrenergic beta2 receptor (ADRB2) small molecule agonists, cell-based qHTS assay (AID 1963593);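 note: CHO cells stably overexpressing human ADRB2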
In short: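 CHO cells stably over-expressing ADRB2 were plated overnight at 37C, then dosed with compounds plus a stimulation mix containing 100uM IBMX and 25uM Ro-20-1724 for 0.5hr at room temperature. cAMP was measured by HTRF competition, 1hr.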

Measured: Potency

CCOC(=O)[C@H](CCc1ccccc1)N[C@@H](C)C(=O)N1CCC[C@H]1C(=O)O
not listed: [16] | [17] | [18] | [19] | [20]
inactive: all other assays above

C/C=C(\C)C(=O)OCC/C=C\CC
not listed: [20]
inactive: all other assays above

COc1cc2c(cc1OC)CN(C(=O)[C@H](C)N[C@@H](CCc1ccccc1)C(=O)O)[C@H](C(=O)O)C2
not listed: [11] | [20]
inactive: all other assays above

Cc1cc(C(C)(C)C)c(O)c(C)c1Cn1c(=O)n(Cc2c(C)cc(C(C)(C)C)c(O)c2C)c(=O)n(Cc2c(C)cc(C(C)(C)C)c(O)c2C)c1=O
not listed: [10] | [12]
inactive: all other assays above

Oc1ccccc1Cc1ccccc1O
not listed: [9] | [10]
inactive: all other assays above

CCOC(C)=O
not listed: [8] | [18] | [20]
inactive: all other assays above

O=C(O)c1cccc(N(Cc2cccnc2)c2ccc(OC(F)F)c(OC(F)F)c2)c1
not listed: [10] | [11] | [12] | [17]
inactive: all other assays above
